This is a sample that favours compounds with a hit; in the whole collection about 21% have one here.
CYP2C19 activ: human CYP2C19 activators, primary screen, biochemical, luminescence. Cytochrome P450 2C19 (Homo sapiens), P33261. recombinant CYP2C19, luciferin-H EGE luminescence; active compounds read high; 0 = fully inhibited enzyme, 1 = untreated enzyme. activation factor at 5 µM. 96,000 tested, under 10 active. AID 1025, 2008;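 active = activation factor of at least 2 at 5 µM in the primary screen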;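 note: 0 = wells with 2.5 mM tranylcypromine and 1 = vehicle-only wells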
Target sequence (P33261 whole entry, looked up): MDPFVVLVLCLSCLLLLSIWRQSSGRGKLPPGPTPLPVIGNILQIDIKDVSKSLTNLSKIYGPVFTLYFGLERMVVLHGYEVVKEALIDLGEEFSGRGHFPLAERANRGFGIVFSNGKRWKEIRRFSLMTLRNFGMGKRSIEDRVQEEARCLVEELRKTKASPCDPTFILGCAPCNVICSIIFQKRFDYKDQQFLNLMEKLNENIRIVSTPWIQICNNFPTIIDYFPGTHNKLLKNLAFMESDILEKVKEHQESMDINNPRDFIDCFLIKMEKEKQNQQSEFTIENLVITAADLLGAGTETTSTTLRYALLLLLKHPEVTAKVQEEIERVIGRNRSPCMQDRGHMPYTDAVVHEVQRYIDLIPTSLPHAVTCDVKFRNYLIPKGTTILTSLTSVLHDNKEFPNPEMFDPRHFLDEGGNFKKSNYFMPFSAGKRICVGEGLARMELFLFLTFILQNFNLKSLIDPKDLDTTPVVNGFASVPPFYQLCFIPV
MRP1 act: H69AR viability gain despite doxorubicin, primary screen, MRP-1 activator project, H69AR cells, CellTiter-Glo; AID 799, 2007; viability rescue; 0.61% of 140,000 active; viability increase, % at 10 µM;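 active = viability gain under doxorubicin at or above a set limit, the compound median plus 3 SD, cut at about 4.7% in these data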;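 note: MRP-1 overexpressing cells given doxorubicin 25 µM after compound pretreatment; 18-22 h compound pretreatment then 72 h with doxorubicin before readout; 0% = doxorubicin-only wells and 100% = vehicle-treated cells without doxorubicin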
CYP2C9 activ: human CYP2C9 activators, primary screen, biochemical, luminescence; Cytochrome P450 2C9 (Homo sapiens), P11712; recombinant CYP2C9, luciferin-H conversion; active compounds read high; factor 1 = untreated enzyme, 0 = blocked; activation factor at 5 µM; 1.4% of 96,000 active; AID 1024, 2008;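 active = activation factor of 2 or more for CYP2C9 at a 5 µM dose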;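 note: 0 = sulfaphenazole-blocked wells and 1 = vehicle-only wells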
CYP2C19 inhib: blockers of cytochrome P450 2C19 activity – biochemical, luminescence, ADME assay, primary screen; P33261; AID 778, 2007; 21% of 96,000 active; CYP2C19 Supersomes, luciferin-H EGE luminescence, 30 min; inhibition, % at 5 µM;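 active = CYP2C19 inhibition above a set limit at 5 µM in the primary screen, cut at about 50% in these data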;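 note: plate controls were negative control wells for no effect and 2.5 mM tranylcypromine positive control for full effect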
CYP2C9 inhib: blockers of cytochrome P450 2C9 activity – biochemical, luminescence, ADME assay, primary screen. inhibition, % at 5 µM. 20% of 96,000 active. AID 777, 2007. CYP2C9 Supersomes, luciferin-H conversion;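 active = blocking of liver enzyme CYP2C9 beyond about 50% at 5 µM, limit read from the data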
MRP reversal: reversal of MRP1-mediated doxorubicin resistance, primary screen, H69AR cells, doxorubicin co-treatment; differential viability (reversal), % at 10 µM; H69AR cells + 2 uM doxorubicin, CellTiter-Glo, 72 h; 0.04% of 85,000 active;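 active = viability drop by adding the cancer drug above about 55%, with treated viability meeting a 40% cutoff, limit read from the data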;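 note: viability without doxorubicin minus viability with 2 µM doxorubicin for each compound; larger differential means the compound sensitizes cells more to doxorubicin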
* = called active by the depositor; / = no result shown.

SMILES	CYP2C19 activ	MRP1 act	CYP2C9 activ	CYP2C19 inhib	CYP2C9 inhib	MRP reversal
CCCC1C(C(=O)OCC)=C(C)NC(C)=C1C(=O)OCC	0.1	-0.9	0.3	93.8*	67.8*	-18.2
CCCCn1c(-c2ccccc2)cnc1SCC(=O)NCCc1ccc(OC)c(OC)c1	0	-1.5	0.1	95.5*	89.6*	/
O=C1CCCN1c1ccc(S(=O)(=O)Oc2ccc(Cl)cc2)cc1[N+](=O)[O-]	0.5	-4.1	0.8	49.5	20.2	/
COc1cc(C2N(c3cccc(Cl)c3)C(=O)C3CCCN32)cc(OC)c1OC (centres undefined)	0.6	-1.1	0.8	42.8	17.4	13.7
O=C(Cc1cccs1)NCc1ccccc1	0.6	-2.7	1	41.1	3.4	26.2
COc1cccc(N2CCN(Cc3nc(N)nc(Nc4ccccc4)n3)CC2)c1	1	-1.5	0.9	-2.9	5.5	4.3
Cc1noc(C)c1COC(=O)c1cc(F)c(F)cc1Cl	0.2	-1.9	0.4	76.8*	55.0*	31.6
CCNC(=S)N1CCC(c2nc3ccccc3s2)CC1	0.2	0.8	0.6	83.8*	38.9	/
Cc1ccccc1NC(=S)NC(NC(=O)N(C)C)C(Cl)(Cl)Cl (centres undefined)	0.7	-3.3	0.5	32.9	46.0	/
O=C(Nc1ccccc1)NC1(C(=O)NCCCN2CCOCC2)CCCCC1	1	-0.1	1	0.1	1.4	8.6
COCCn1c(SCc2nc3sc(C(=O)OC)c(C)c3c(=O)[nH]2)nc2ccccc21	0.3	-2.5	0.1	73.9*	91.4*	-2.1
COC(=O)C1=CNC=C(C(=O)OC)C1c1ccc(Cl)cc1	0.3	-1.8	0.3	74.7*	74.9*	18.8
O=C(Cc1cccs1)Nc1nnc(-c2ccncc2)s1	0	-3.2	0	98.2*	95.6*	0.1
Nc1nnc(C(c2ccccc2)c2ccccc2)s1	0.6	-1.3	0.7	36.8	33.4	15.1
COCCCn1c(-c2ccccc2Cl)n[nH]c1=S	0.6	-1.7	1	41.9	-0.5	10.1
COc1ccc(/C=N/NC(=O)c2ccc(O)cc2O)cc1CSc1ccccn1	/	-2.5	/	/	/	/
CCc1ccc2oc(=O)cc(CN3CCN(c4ccc(F)cc4)CC3)c2c1	0.5	-2.8	0.8	51.6*	16.6	-1.6
COc1ccc(N2CCN(C(=O)CNC(=O)Cn3c(C)cc4ccccc4c3=O)CC2)cc1	1.1	-2.0	1.5	-7.1	-46.4	-4.3
Cc1ccc(S(=O)(=O)NCC2CCC(C(=O)O)CC2)cc1 (centres undefined)	1	2.9	0.9	4.4	7.8	3.9
CCCNC(=O)c1cc2nc(-c3ccccc3)cc(C(F)(F)F)n2n1	/	1.0	/	/	/	-1.0
Cc1ccc2nc(NC(=O)C(NS(=O)(=O)c3cccc4nsnc34)C(C)C)sc2c1 (centres undefined)	0.8	3.2	0.2	22.7	76.6*	-4.9
COc1cccc(CNC(=O)c2ccc(S(=O)(=O)N3CCCC3)cc2)c1	0.8	-0.6	0.1	23.3	85.9*	/
O=C(COC(=O)c1cccnc1Nc1cccc(C(F)(F)F)c1)NC1CCS(=O)(=O)C1 (centres undefined)	/	-0.1	/	/	/	/
CSc1cc(-c2ccc(Cl)cc2)c(C(=O)NN)s1	0.3	-1.6	0.3	69.9*	65.3*	/
CC(=O)N1C(=O)C2(C(C#N)=C(N)Oc3cc(C)oc(=O)c32)c2ccccc21 (centres undefined)	0.5	1.1	0.1	49.5	88.5*	3.8
SMILES	CYP2C19 activ	MRP1 act	CYP2C9 activ	CYP2C19 inhib	CYP2C9 inhib	MRP reversal
CCOC(=O)Cc1csc(Nc2ccc(Cl)cc2)n1	/	1.5	/	/	/	/
CC(C)Cn1c(=O)c2c(nc3n2CCCN3CCc2ccccc2)n(C)c1=O	0.1	-1.9	0.1	85.4*	93.0*	11.3
O=C(NCc1ccccc1)C(c1ccncc1)N(C(=O)c1csnn1)C1CC1 (centres undefined)	0.6	-3.0	0.8	44.7	15.5	6.2
COc1ccc(S(=O)(=O)N2CCN(C(=O)Cc3cccs3)CC2)cc1	/	-2.4	/	/	/	/
CCOc1ccc(N/C=C/C(=O)c2ccccc2)c([N+](=O)[O-])c1	/	-2.2	/	/	/	/
Cc1cc(NC(=O)CN2CCN(S(=O)(=O)c3ccc(Cl)cc3)CC2)no1	1	-1.1	1	-0.7	-1.1	/
O=C(Nc1ccc(S(=O)(=O)Nc2nccs2)cc1)/C(=C/c1ccccc1Cl)NC(=O)c1ccccc1	/	-0.7	/	/	/	/
Cc1ccc(CNC(=O)CSc2nc(C)cc(C)c2C#N)cc1	0.4	0.2	1.4	56.8*	-39.8	11.7
O=C(Cc1cc(=O)[nH]c(=O)[nH]1)NCc1ccc(Cl)cc1	/	-1.6	/	/	/	/
CN(C)S(=O)(=O)N1CCN(C(=O)c2cccs2)CC1	0.2	-2.0	1.1	75.7*	-7.9	5.0
O=C(NCc1ccccc1Cl)C1CCN(S(=O)(=O)N2CCC3(CC2)OCCO3)CC1	0.9	-1.9	0.8	14.8	15.7	24.9
COC(=O)C1=C(C)N(CCCC(=O)O)C(=O)NC1c1cc2c(cc1[N+](=O)[O-])OCO2 (centres undefined)	/	-1.8	/	/	/	/
O=C(Cc1c[nH]c2ccccc12)OCC(=O)c1ccccc1	0.8	-4.1	2.2*	23.3	-119.5	-4.9
Cc1cc(SC(C)C(=O)Nc2c(C)n(C)n(-c3ccccc3)c2=O)nc2ccccc12 (centres undefined)	0.2	-2.8	1	77.8*	-3.0	-14.9
O=C(O)c1ccc(CSc2ncn[nH]2)cc1	0.9	-1.7	1	9.5	-2.6	21.4
Cc1cc(C)c(S(=O)(=O)N(CC(=O)NCc2cccnc2)C2CCCCC2)c(C)c1	0	0.5	0.1	99.2*	94.4*	-9.6
C=CCSC1=C(C#N)C(c2ccccc2OCC)C(C#N)C(=O)N1 (centres undefined)	0.4	-3.1	0.5	55.3*	53.7*	-25.8
COc1ccc(CCNc2oc(-c3ccc(C)cc3)nc2C#N)cc1OC	1.1	-0.4	0.5	-12.2	50.0*	5.0
CCCCn1cc(C(=O)c2cc(Br)ccc2O)cc(C#N)c1=O	0.2	2.4	0.4	77.9*	59.4*	5.8
COc1ccccc1-c1noc(CCC(=O)Nc2ccccc2Cl)n1	0.2	-1.6	0.7	78.8*	33.4	0.0
CCn1c(CNc2ccc(C(=O)O)cc2)nc2ccccc21	0.9	-1.0	1	5.0	0.3	-1.0
c1cn(-c2ncnc3sc4c(c23)CCCC4)cn1	0.7	-4.9	0.9	27.8	9.4	2.7
COc1c2ccoc2nc2c(OC)c(OCC(O)C(C)(C)O)ccc12 (centres undefined)	1.1	-4.3	1.3	-7.3	-34.7	-5.2
Cc1ccccc1NC(=O)c1ccc(F)c(S(=O)(=O)N2CCN(c3ccccn3)CC2)c1	1	1.9	0.7	2.4	25.8	-1.0
O=C(Cn1[nH]c(=O)c2ccccc2c1=O)OCC(=O)N1CCCc2ccccc21	0.5	-1.7	0.6	50.6*	43.0	/
CC(C)(C)OC(=O)N1CCCC(C(=O)CC#N)C1 (centres undefined)	0.6	-0.8	0.3	37.2	66.5*	-18.7
